# Where two headings read alike, the source gives them in different places.
# How the values were obtained:
# Set-up in all cases: species or system human, MV4-11 + K-562 + COLO205 + SK-N-BE2 + OVCAR-8
# PIK3C3 = conditions: read-out: apparent Kd, n = 1
# PIK3CA = conditions: read-out: apparent Kd, n = 1
# ROCK1 = conditions: read-out: apparent Kd, n = 1
# ROCK2 = conditions: read-out: apparent Kd, n = 1
# TESK1 = conditions: read-out: apparent Kd, n = 1
# PLK1 = conditions: read-out: apparent Kd, compound concentrations: 100 nM and 1000 nM (sheet 'Samples'), n = 1
# [1] = compound concentrations: 100 nM and 1000 nM (sheet 'Samples'), CATDS: 1
# [2] = compound concentrations:100 nM and 1000 nM (sheet 'Samples')
structure (smiles),measurement,setting,value
Nc1ncc(-c2ccc3nccc(-c4ccncc4)c3c2)cc1S(=O)(=O)N1CCCCC1 [GSK1693850A],potency estimated from few doses,"PIK3C3; compound concentrations: 100 nM and 1000 nM (sheet 'Samples'), CATDS: 6.5868178094699706E-2",1120 nM
same,potency estimated from few doses,"PIK3CA; compound concentrations: 100 nM and 1000 nM (sheet 'Samples'), CATDS: 0.402374173970307",6.74 nM
Nc1ncnc2c1nc(-c1ccccc1)n2-c1ccccc1 [SKF-97293],potency estimated from few doses,PIK3CA; [1],284 nM
Cl.NC(=O)c1cccc(Nc2nccc(Nc3ccc(Oc4c(Cl)cccc4Cl)c(Cl)c3)n2)c1 [GW659009A],potency estimated from few doses,"PIK3CA; compound concentrations: 100 nM and 1000 nM (sheet 'Samples'), CATDS: 0.34504160600825701",183 nM
COc1cccc(-n2ncc3c(N/N=C/c4cccc(F)c4)ncnc32)c1 [GW817394X],potency estimated from few doses,PIK3CA; [1],237 nM
CSc1nn2c(=O)cc(N3CCOCC3)nc2n1Cc1cccc(Cl)c1Cl [GSK2347225A],potency estimated from few doses,"PIK3C3; compound concentrations: 100 nM and 1000 nM (sheet 'Samples'), CATDS: 0.39036921617708198",41 nM
COc1ncc(-c2cc(-c3ncc(CN4C[C@@H](C)O[C@@H](C)C4)o3)c3cn[nH]c3c2)cc1NS(C)(=O)=O [GSK2292767],potency estimated from few doses,"PIK3C3; compound concentrations: 100 nM and 1000 nM (sheet 'Samples'), CATDS: 0.16198268418526299",70.7 nM
same,potency estimated from few doses,"PIK3CA; compound concentrations: 100 nM and 1000 nM (sheet 'Samples'), CATDS: 0.29964038012822602",9.18 nM
CN(C)CCOc1ccc(-c2cc(-c3ccc(Cl)c(O)c3)c(-c3ccncc3)[nH]2)cc1.CN(C)CCOc1ccc(-c2cc(-c3ccc(Cl)c(O)c3)c(-c3ccncc3)[nH]2)cc1.Cl.Cl [SB-684387-B],potency estimated from few doses,"PIK3CA; compound concentrations: 100 nM and 1000 nM (sheet 'Samples'), CATDS: 0.97128160740856295",16 nM
Cc1nn2c(=O)cc(N3CCOCC3)nc2n1Cc1cccc(Cl)c1Cl [GSK2342769A],potency estimated from few doses,PIK3C3; [2],8.1 nM
O=c1cc(N2CCOCC2)nc2n(Cc3cccc(Cl)c3)ccn12 [GSK2296823A],potency estimated from few doses,PIK3C3; [2],667 nM
Cl.O=S1CCN(Cc2ccc(-c3ccc4ncnc(Nc5ccc(OCc6ccccc6)c(Cl)c5)c4c3)o2)CC1 [GW583373A],potency estimated from few doses,PIK3CA; [2],213 nM
O=c1cc(N2CCOCC2)nc2n(Cc3ccc(F)c(Cl)c3)ccn12 [GSK2297099A],potency estimated from few doses,PIK3C3; [2],912 nM
same,potency estimated from few doses,PIK3CA; [2],186 nM
CC(C)c1ccc(O)cc1Nc1ccnc2ccc(C(F)(F)F)cc12 [GW482059X],potency estimated from few doses,"PIK3CA; compound concentrations: 100 nM and 1000 nM (sheet 'Samples'), CATDS: 0.44189081373448802",239 nM
CN(C)S(=O)(=O)c1cc(-c2ccc3nccc(-c4cccc(S(N)(=O)=O)c4)c3c2)cnc1N [GSK1669921A],potency estimated from few doses,"PIK3CA; compound concentrations: 100 nM and 1000 nM (sheet 'Samples'), CATDS: 0.37789009746554098",23 nM
O=C(NCCNc1ccnc(Nc2ccc(F)cc2)n1)Nc1ccccc1F [GSK1379880A],potency estimated from few doses,"PIK3CA; compound concentrations: 100 nM and 1000 nM (sheet 'Samples'), CATDS: 0.78372192939813501",233 nM
CC1=C(C(=O)Nc2cc3cn[nH]c3cc2F)C(c2ccc(C(F)(F)F)cc2)CC(=O)N1 (stereo not shown) [GSK429286A],potency estimated from few doses,"ROCK1; compound concentrations: 100 nM and 1000 nM (sheet 'Samples'), CATDS: 0.46177660943925602",57.8 nM
same,potency estimated from few doses,"ROCK2; compound concentrations: 100 nM and 1000 nM (sheet 'Samples'), CATDS: 0.48334108773041601",53 nM
Cl.NC(=O)c1cccc(Nc2nccc(Nc3ccc(Oc4cccc(Cl)c4)c(Cl)c3)n2)c1 [GW659008A],potency estimated from few doses,TESK1; [1],1780 nM
Cc1ccccc1COc1cc(-n2cnc3cc(Cl)ccc32)sc1C(N)=O [GW813349X],potency estimated from few doses,PLK1; CATDS: 1,1570 nM
CN(C)CCCn1c(-c2nonc2N)nc2cnccc21 [SB-751399-B],potency estimated from few doses,"ROCK1; compound concentrations: 100 nM and 1000 nM (sheet 'Samples'), CATDS: 0.43789550307339298",1470 nM
same,potency estimated from few doses,"ROCK2; compound concentrations: 100 nM and 1000 nM (sheet 'Samples'), CATDS: 0.58263169675533599",821 nM
CCCNC(=O)Nc1ccc(N(C)c2ccnc(NC3CC3)n2)cc1 [GW818933X],potency estimated from few doses,"TESK1; compound concentrations: 100 nM and 1000 nM (sheet 'Samples'), CATDS: 0.44455887865749399",1860 nM
COC(=O)c1cccc(NC(=O)NC2CCN(c3ccnc(Nc4ccc(F)cc4)n3)C2)c1 (stereo not shown) [GSK1379725A],potency estimated from few doses,TESK1; [1],1320 nM
CC1=C(C(=O)Nc2ccc3[nH]nc(C)c3c2)C(c2ccc(C(F)(F)F)cc2)CC(=O)N1 (stereo not shown) [GSK466314A],potency estimated from few doses,"ROCK1; compound concentrations: 100 nM and 1000 nM (sheet 'Samples'), CATDS: 0.49623940575875802",94.4 nM
same,potency estimated from few doses,"ROCK2; compound concentrations: 100 nM and 1000 nM (sheet 'Samples'), CATDS: 0.50381802643412599",91.6 nM
NC(=O)c1sc(-n2cnc3ccccc32)cc1OCc1ccccc1Br [GSK1023156A],potency estimated from few doses,PLK1; CATDS: 1,814 nM
CCn1c(-c2nonc2N)nc2cnc(Oc3cccc(NC(=O)c4ccc(N(C)C)cc4)c3)cc21 [GSK248233A],potency estimated from few doses,ROCK1; [2],230 nM
same,potency estimated from few doses,ROCK2; [2],181 nM
CC1=C(C(=O)Nc2ccc3[nH]ncc3c2)C(c2ccc(F)cc2)N=C(c2ccc(C(F)(F)F)nc2)N1 (stereo not shown) [GSK317354A],potency estimated from few doses,"ROCK1; compound concentrations: 100 nM and 1000 nM (sheet 'Samples'), CATDS: 0.52745543701192599",630 nM
same,potency estimated from few doses,"ROCK2; compound concentrations: 100 nM and 1000 nM (sheet 'Samples'), CATDS: 0.475261399355146",777 nM
N#Cc1ccc(C(=O)c2cnn(-c3ccc(F)cc3)c2N)cc1 [RO1153198-000],potency estimated from few doses,"TESK1; compound concentrations: 100 nM and 1000 nM (sheet 'Samples'), CATDS: 0.53853377364092803",1530 nM
COc1ccc2ncn(-c3cc(O[C@H](C)c4ccccc4C(F)(F)F)c(C(N)=O)s3)c2c1 [GSK317315A],potency estimated from few doses,PLK1; CATDS: 0.88975940081611404,128 nM
Nc1nonc1-c1nc2cnccc2n1C1CC1 [SB-736302],potency estimated from few doses,"ROCK1; compound concentrations: 100 nM and 1000 nM (sheet 'Samples'), CATDS: 0.19196895649818499",1820 nM
same,potency estimated from few doses,"ROCK2; compound concentrations: 100 nM and 1000 nM (sheet 'Samples'), CATDS: 0.21159695131376299",1380 nM
CC1=C(C(=O)Nc2ccc3[nH]ncc3c2)C(c2ccc(Cl)c(Cl)c2)CC(=O)N1 (stereo not shown) [GSK299115A],potency estimated from few doses,ROCK1; [2],112 nM
same,potency estimated from few doses,ROCK2; [2],140 nM
COc1cc2ncn(-c3cc(OCC4CCCO4)c(C(N)=O)s3)c2cc1OC (stereo not shown) [GSK204607A],potency estimated from few doses,PLK1; CATDS: 0.33403432138317102,838 nM
Cc1nnc(-c2ccc(C)c(-c3ccc(C(=O)O)cc3)c2)o1 [GW608005X],potency estimated from few doses,TESK1; [2],900 nM

# — PMC11062922 (Nature Chemical Biology, 2023)
